CYP2C9 inhib: blocks human cytochrome P450 2C9. P11712. CYP2C9 Supersomes, luciferin-H conversion, luminescence. inhibition, % at 5 µM. actives 20% (n = 96,000). AID 777;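 active means blocking of liver enzyme CYP2C9 beyond about 50% at 5 µM, limit read from the data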
Measles CPE: protection of cells from measles virus; Measles virus-infected cells, CPE protection, absorbance; protection (pct of control), % at 4 µM; actives 1.5% (n = 140,000); AID 841; in the data active means protection mostly above about 24%, no sharp cut-off; inactive means mostly below about 26%
CYP2C19 activ: cytochrome P450 2C19 (human) activation; AID 1025; activation factor at 5 µM; recombinant CYP2C19, luciferin-H EGE luminescence; hits give high values; 0 = fully inhibited enzyme, 1 = untreated enzyme; 96,000 tested, under 10 active; P33261;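 active means activation factor of at least 2 at 5 µM in the primary screen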;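 further: 0 = wells with 2.5 mM tranylcypromine and 1 = vehicle-only wells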
Target sequence (P33261 whole entry, looked up): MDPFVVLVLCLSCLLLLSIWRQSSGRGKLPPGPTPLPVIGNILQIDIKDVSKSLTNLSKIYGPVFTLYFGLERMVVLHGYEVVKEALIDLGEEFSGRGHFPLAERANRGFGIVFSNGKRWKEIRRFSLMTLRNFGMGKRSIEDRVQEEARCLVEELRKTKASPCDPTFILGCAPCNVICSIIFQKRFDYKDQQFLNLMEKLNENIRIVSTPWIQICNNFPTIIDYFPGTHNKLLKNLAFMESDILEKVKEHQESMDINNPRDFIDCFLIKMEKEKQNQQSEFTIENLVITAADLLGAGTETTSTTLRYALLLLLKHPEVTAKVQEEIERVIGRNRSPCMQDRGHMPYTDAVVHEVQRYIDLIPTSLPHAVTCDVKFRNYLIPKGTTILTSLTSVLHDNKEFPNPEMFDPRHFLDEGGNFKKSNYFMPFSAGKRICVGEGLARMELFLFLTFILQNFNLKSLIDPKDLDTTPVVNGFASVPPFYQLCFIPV
CYP2C9 activ: activators of human CYP2C9; P11712; recombinant CYP2C9, luciferin-H conversion, luminescence; hits give high values; factor 1 = untreated enzyme, 0 = blocked; activation factor at 5 µM; actives 1.4% (n = 96,000); AID 1024;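 active means activation factor of 2 or more for CYP2C9 at a 5 µM dose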;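 further: 0 = sulfaphenazole-blocked wells and 1 = vehicle-only wells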
CYP2C19 inhib: inhibitors of human CYP2C19. actives 21% (n = 96,000). inhibition, % at 5 µM. CYP2C19 Supersomes, luciferin-H EGE luminescence, 30 min. P33261. AID 778;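 active means CYP2C19 inhibition above a set limit at 5 µM in the primary screen, cut at about 50% in these data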;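 further: plate controls were negative control wells for no effect and 2.5 mM tranylcypromine positive control for full effect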
The depositor's hits bear a star; / = no result shown. In the library only some 22% were active in any assay of this set; here they are far more common.

SMILES	CYP2C9 inhib	Measles CPE	CYP2C19 activ	CYP2C9 activ	CYP2C19 inhib
Cc1cccc(/C(N)=N/OC(=O)CCc2ccccc2)c1	54*	8	0.8	0.5	21
Cc1nnc(NC(=O)c2cccc(S(=O)(=O)N3CC(c4ccccc4)CC3=O)c2)s1 (stereo not drawn)	46	2	1	0.5	-1
COc1ccc(S(=O)(=O)Nc2cc(C)cc(C)n2)c2ccccc12	28	3	0.8	0.7	23
CCN(CCCNC(=O)CCc1nc(-c2ccc(C)cc2)no1)c1cccc(C)c1	52*	37	0.7	0.5	34
COC(=O)c1ccc(Sc2ccccc2NS(=O)(=O)c2ccc(OC)cc2)nc1	44	15	0.7	0.6	26
Cc1nn(-c2ccccc2)c2nc(-c3ccncc3)cc(C(=O)NCc3ccco3)c12	94*	2	0.1	0.1	91*
CC(C)(C)NS(=O)(=O)c1ccc2nc(NC(=O)Cc3cccs3)sc2c1	88*	27	0.5	0.1	50*
O=C(CCC(=O)N(c1cccc(F)c1)C(C(=O)NC1CCCC1)c1ccncc1)Nc1cccnc1 (stereo not drawn)	/	22	/	/	/
O=C(O)C1(P(=O)(c2ccccc2)c2ccccc2)CCC1	1	14	1	1	-3
CCCN1C2=NCCN2c2ccccc21	-13	45*	1	1.1	1
CCCCSc1nc(SCC(=O)NCc2ccco2)c2c3c(sc2n1)COC(C)(CC)C3 (stereo not drawn)	51*	1	0.9	0.5	13
CCC(Sc1nc2ccccc2c(=O)n1CCN1CCOCC1)C(=O)NCc1cccnc1 (stereo not drawn)	78*	3	0.6	0.2	39
COc1ccc(/C=N/Nc2c(Cl)cc(Cl)cc2Cl)cc1CN1CCOCC1	/	12	/	/	/
c1ccc2c(N3CCCCCC3)nc(-c3ccncc3)nc2c1	80*	11	0.2	0.2	76*
COc1ccc(-c2nnc3sc(-c4ccco4)nn23)cc1OC	11	12	0.9	0.9	12
COC(=O)c1ccc(CSc2nc3ccc(Cl)cc3[nH]2)o1	80*	2	0.5	0.2	54*
C=CCSc1nccc(-c2cc(Cl)sc2Cl)n1	72*	5	0.2	0.3	80*
O=S(=O)(NCCCc1ccccc1)c1ccc(Cl)cc1	/	13	/	/	/
CCOC(=O)N1CCN(C(=O)c2ccccc2Oc2ccccc2)CC1	94*	5	0.6	0.1	42
CC(=O)NC(C)C(c1cccs1)N1CCN(c2ccccc2)CC1 (stereo not drawn)	14	23	0.5	0.9	48
O=C(CSc1nnnn1C1CCCC1)N1CCN(C(=O)c2ccco2)CC1	9	7	1	0.9	1
CCCCCC(=O)Nc1nc(C)c(-c2csc(Nc3ccc(Cl)cc3)n2)s1	32	11	0.6	0.7	41
N#CC1(c2ccccc2)CCCN1C(=O)c1ccccc1Br (stereo not drawn)	0	2	0.9	1	11
CCO/N=C(\C)c1c(O)cc(C(C)C)n(-c2ccccc2)c1=O	/	20	/	/	/
CC(=O)Nc1sc2c(c1C#N)CCCC2	0	13	1	1	-3
SMILES	CYP2C9 inhib	Measles CPE	CYP2C19 activ	CYP2C9 activ	CYP2C19 inhib
NC(=O)NC(c1ccccc1)c1ccccc1	28	7	0.2	0.7	80*
COc1ccc(N(CC(O)CN2C(=O)NC(C)(C)C2=O)S(=O)(=O)c2ccc(C)cc2)cc1 (stereo not drawn)	66*	18	0.4	0.3	61*
CC(NCc1cccn1C)c1ccccc1 (stereo not drawn)	-27	9	0.7	1.3	33
COc1ccc(N(CC(=O)Nc2nccs2)S(=O)(=O)c2c(C)nn(C)c2C)cc1	64*	6	0.4	0.4	58*
CC1C(=O)C(C)C(c2cccs2)NC1c1cccs1 (stereo not drawn)	15	9	0.1	0.8	92*
Cc1ccc2c(c1)N(CC(=O)N1CCCc3ccccc31)C(=O)CO2	10	4	0.7	0.9	34
CCCCNCCCOc1cccc(Cl)c1	-5	3	0.9	1.1	7
COc1cc(/C=C2\CC/C(=C\c3cc(OC)c(OC)c(OC)c3)C2=O)cc(OC)c1OC	/	6	/	/	/
Cc1ccc2nc(CSc3nnc(Cc4cccs4)n3C3CCCCC3)cc(=O)n2c1	52*	10	0.3	0.5	71*
O=c1oc2ccccc2c(NCc2ccccc2)c1[N+](=O)[O-]	/	-1	/	/	/
COc1ccc(-c2ncncc2-c2csc(C)n2)c(O)c1OC	52*	4	0.4	0.5	63*
CCOc1cc(-c2nc(-c3ccncc3)no2)cc(OCC)c1OCC	77*	11	0.4	0.2	61*
Cc1cccn2c(=O)c3cc(C#N)c(=NC(=O)c4ccncc4)n(CCCOC(C)C)c3nc12	87*	17	0.1	0.1	94*
CC(C)C(C(=O)O)N1C(=O)/C(=C/C=C/c2ccco2)SC1=S (stereo not drawn)	39	1	0.8	0.6	17
COC(=O)c1cc(NC(=O)Cc2ccc(OC)cc2)cc(C(=O)OC)c1	84*	9	0.6	0.2	38
CCn1c(=N)c(C(=O)OC)cc2c(=O)n3ccccc3nc21	-18	/	0.4	1.2	63*
CC(C)C(O)(C#CCN1CCCC1)c1ccccc1 (stereo not drawn)	7	7	0.5	0.9	50*
N#Cc1nc(-c2ccccc2Cl)oc1NCC1CCCO1 (stereo not drawn)	64*	13	0.4	0.4	64*
Cc1oc(-c2ccccc2Cl)nc1CSCC(=O)N1CCCC1	17	44*	0.1	0.8	93*
CC(C)NS(=O)(=O)c1ccc(OCC(=O)NCc2cccnc2)cc1	45	34	0.9	0.5	10
NS(=O)(=O)c1ccc(CCNC(=O)C2CCCN(S(=O)(=O)c3cccnc3)C2)cc1 (stereo not drawn)	18	7	1	0.8	-2
O=C1C2=C(NC(=S)NC2c2ccc(Cl)cc2)NC(c2ccc(Cl)cc2)N1c1ccc(Cl)cc1 (stereo not drawn)	27	9	0.6	0.7	36
CCOC(=O)C1=C(c2ccccc2)N=c2s/c(=C\c3cccc(O)c3)c(=O)n2C1c1cccs1 (stereo not drawn)	/	30	/	/	/
CCOc1cc(C2Nc3ccccc3C(=O)N2c2ccccc2)c(Br)cc1OCC(=O)O (stereo not drawn)	/	10	/	/	/
O=C(CSCc1ccccc1Cl)N1CCN(c2ccccn2)CC1	85*	9	0.1	0.2	87*
SMILES	CYP2C9 inhib	Measles CPE	CYP2C19 activ	CYP2C9 activ	CYP2C19 inhib
Cc1ccc(OC(C)C(=O)N2CCCc3ccccc32)cc1 (stereo not drawn)	44	6	0.5	0.6	54*
COc1ccc(C(=O)N2CCC(C(=O)Nc3ccc(OC)c(OC)c3)CC2)cc1	8	3	1	0.9	2
N#CC1=C(N)NC(SCC(=O)Nc2ccccc2)=C(C#N)C12CCCCC2	/	11	/	/	/
O=C(NCCc1c[nH]c2ccccc12)c1cnc2sccn2c1=O	-152	22	0.1	2.5*	89*
Cc1ccccc1OCC(=O)N/N=C/c1ccc2c(c1)OCCO2	/	10	/	/	/
COc1ccc(C(=O)N2CCC(C(=O)O)CC2)cc1	8	6	1	0.9	3
CCOc1ccccc1CNC(=O)c1cc2oc3ccccc3c2n1CC	-11	35*	0.3	1.1	66*

Assay outcomes from PubChem.
